Values joined by “and” are separate entries in the source; they are usually repeats but may differ in a detail not shown here. Equal values may be shown once. The whole screen tested about 5,500 compounds, of which about 2,000 (36%) were called active. Not shown: some 18% with an inconclusive outcome. Rule as the data show it: active = normalized growth mostly below about 0.91 (no sharp cut-off); inconclusive = no clear call, values can overlap the other calls; inactive = mostly above about 0.92. The list shows a part of the results.
Test: chemical genetic growth profiling, strain panel (AID 1159580);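 also: tested at 20 µM; growth read once vehicle control cultures reached saturation at 30 °C; 1 = growth at the plate median or of vehicle wells; lower values mean less growth of the strain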
Details: S. cerevisiae deletion strains, growth OD

SMILES: O=C(OCc1ccccc1)c1ccccc1
- normalized growth (locus YAL021C, strain ccr4, stronger effect = lower value): 1.02 (inactive)
- normalized growth (locus YAL026C, strain drs2, stronger effect = lower value): 0.93 (inactive)
- normalized growth (locus YAL030W, strain snc1, stronger effect = lower value): 0.967 (inactive)
- normalized growth (locus YBL061C, strain skt5, stronger effect = lower value): 0.966 (inactive)
- normalized growth (locus YBR009C, strain hhf1, stronger effect = lower value): 0.954 (inactive)
- normalized growth (locus YBR021W, strain FUR4, stronger effect = lower value): 1 (inactive)
- normalized growth (locus YBR023C, strain chs3, stronger effect = lower value): 0.942 (inactive)
- normalized growth (locus YBR171W, strain sec66, stronger effect = lower value): 0.927 (inactive)
- normalized growth (locus YBR229C, strain ROT2, stronger effect = lower value): 0.994 (inactive)
- normalized growth (locus YBR231C, strain swc5, stronger effect = lower value): 0.995 (inactive)
- normalized growth (locus YBR279W, strain paf1, stronger effect = lower value): 0.979 (inactive)
- normalized growth (locus YCL011C, strain gbp2, stronger effect = lower value): 0.978 (inactive)
- normalized growth (locus YCL016C, strain dcc1, stronger effect = lower value): 0.947 (inactive)
- normalized growth (locus YCL029C, strain bik1, stronger effect = lower value): 0.969 (inactive)
- normalized growth (locus YCL061C, strain MRC1, stronger effect = lower value): 0.958 (inactive)
- normalized growth (locus YCL069W, strain vba3, stronger effect = lower value): 0.966 (inactive)
- normalized growth (locus YCR088W, strain abp1, stronger effect = lower value): 0.946 (inactive)
- normalized growth (locus YDL005C, strain med2, stronger effect = lower value): 0.981 (inactive)
- normalized growth (locus YDL035C, strain GPR1, stronger effect = lower value): 0.961 (inactive)
- normalized growth (locus YDL040C, strain nat1, stronger effect = lower value): 0.978 (inactive)
- normalized growth (locus YDL074C, strain BRE1, stronger effect = lower value): 0.95 (inactive)
- normalized growth (locus YDL101C, strain DUN1, stronger effect = lower value): 0.939 (inactive)
- normalized growth (locus YDL134C, strain PPH21, stronger effect = lower value): 0.926 (inactive)
- normalized growth (locus YDL185W, strain tfp1, stronger effect = lower value): 0.986 (inactive)
- normalized growth (locus YDL192W, strain arf1, stronger effect = lower value): 0.973 (inactive)
- normalized growth (locus YDR001C, strain nth1, stronger effect = lower value): 0.943 (inactive)
- normalized growth (locus YDR069C, strain doa4, stronger effect = lower value): 1.01 (inactive)
- normalized growth (locus YDR101C, strain arx1, stronger effect = lower value): 0.96 (inactive)
- normalized growth (locus YDR137W, strain rgp1, stronger effect = lower value): 0.714 (active)
- normalized growth (locus YDR159W, strain sac3, stronger effect = lower value): 0.951 (inactive)
- normalized growth (locus YDR162C, strain NBP2, stronger effect = lower value): 0.941 (inactive)
- normalized growth (locus YDR195W, strain ref2): 1.02 (inactive)
- normalized growth (locus YDR297W, strain sur2, stronger effect = lower value): 0.961 (inactive)
- normalized growth (locus YDR318W, strain mcm21, stronger effect = lower value): 0.948 (inactive)
- normalized growth (locus YDR334W, strain swr1, stronger effect = lower value): 0.977 (inactive)
- normalized growth (locus YDR335W, strain msn5, stronger effect = lower value): 0.95 (inactive)
- normalized growth (locus YDR388W, stronger effect = lower value): 0.97 (inactive)
- normalized growth (locus YDR392W, strain spt3, stronger effect = lower value): 0.764 (inactive)
- normalized growth (locus YDR502C, strain sam2, stronger effect = lower value): 0.918 (active)
- normalized growth (locus YEL003W, strain gim4, stronger effect = lower value): 0.959 (inactive)
- normalized growth (locus YEL037C, strain rad23, stronger effect = lower value): 0.97 (inactive)
- normalized growth (locus YEL061C, strain CIN8 (second series), stronger effect = lower value): 0.925 (inactive)
- normalized growth (locus YEL061C, strain CIN8, stronger effect = lower value): 0.988 (inactive)
- normalized growth (locus YER015W, strain faa2, stronger effect = lower value): 0.966 (inactive)
- normalized growth (locus YER016W, strain bim1, stronger effect = lower value): 0.973 (inactive)
- normalized growth (locus YER110C, stronger effect = lower value): 0.975 (inactive)
- normalized growth (locus YER111C, strain swi4, stronger effect = lower value): 0.957 (inactive)
- normalized growth (locus YER155C, strain BEM2 (second series), stronger effect = lower value): 0.716 (active)
- normalized growth (locus YER155C, strain BEM2, stronger effect = lower value): 0.98 (inactive)
- normalized growth (locus YER167W, strain BCK2, stronger effect = lower value): 0.942 (inactive)
- normalized growth (locus YFR010W, strain ubp6, stronger effect = lower value): 1.01 (inactive)
- normalized growth (locus YGL078C, strain dbp3, stronger effect = lower value): 0.943 (inactive)
- normalized growth (locus YGL086W, strain mad1, stronger effect = lower value): 0.959 (inactive)
- normalized growth (locus YGL167C, strain pmr1, stronger effect = lower value): 0.965 (inactive)
- normalized growth (locus YGL173C, strain kem1, stronger effect = lower value): 0.927 (inactive)
- normalized growth (locus YGL227W, strain vid30, stronger effect = lower value): 0.96 (inactive)
- normalized growth (locus YGL240W, strain doc1, stronger effect = lower value): 0.968 (inactive)
- normalized growth (locus YGL248W, strain PDE1, stronger effect = lower value): 0.944 (inactive)
- normalized growth (locus YGL253W, strain hxk2, stronger effect = lower value): 0.972 (inactive)
- normalized growth (locus YGR135W, strain pre9, stronger effect = lower value): 0.949 (inactive)
- normalized growth (locus YGR229C, strain SMI1, stronger effect = lower value): 0.852 (inactive)
- normalized growth (locus YGR252W, strain gcn5, stronger effect = lower value): 0.923 (inactive)
- normalized growth (locus YHR013C, strain ard1, stronger effect = lower value): 1.31 [resistant] (active)
- normalized growth (locus YHR027C, strain rpn1, stronger effect = lower value): 0.979 (inactive)
- normalized growth (locus YHR030C, strain SLT2, stronger effect = lower value): 0.953 (inactive) and 0.899 (inactive)
- normalized growth (locus YHR079C, strain IRE1 (second series), stronger effect = lower value): 0.969 (inactive)
- normalized growth (locus YHR079C, strain IRE1, stronger effect = lower value): 0.902 (inactive)
- normalized growth (locus YHR094C, strain hxt1, stronger effect = lower value): 0.967 (inactive)
- normalized growth (locus YHR129C, strain ARP1, stronger effect = lower value): 0.976 (inactive)
- normalized growth (locus YHR142W, strain chs7, stronger effect = lower value): 0.828 (active)
- normalized growth (locus YHR200W, strain rpn10, stronger effect = lower value): 0.979 (inactive)
- normalized growth (locus YIL066C, strain RNR3, stronger effect = lower value): 0.942 (inactive)
- normalized growth (locus YIL073C, strain SPO22, stronger effect = lower value): 0.924 (inactive)
- normalized growth (locus YIL125W, strain kgd1, stronger effect = lower value): 0.95 (inactive)
- normalized growth (locus YIR030C, strain dcg1, stronger effect = lower value): 0.972 (inactive)
- normalized growth (locus YJL092W, strain hpr5, stronger effect = lower value): 0.936 (inactive)
- normalized growth (locus YJL095W, strain BCK1 (second series), stronger effect = lower value): 0.959 (inactive)
- normalized growth (locus YJL095W, strain BCK1, stronger effect = lower value): 0.789 (active) and 0.886 (inactive)
- normalized growth (locus YJL115W, strain asf1, stronger effect = lower value): 0.959 (inactive)
- normalized growth (locus YJL129C, strain trk1, stronger effect = lower value): 0.933 (inactive)
- normalized growth (locus YJL134W, strain LCB3, stronger effect = lower value): 0.988 (inactive)
- normalized growth (locus YJL154C, strain vps35, stronger effect = lower value): 0.96 (inactive)
- normalized growth (locus YJL164C, strain tpk1, stronger effect = lower value): 0.922 (inactive)
- normalized growth (locus YJL166W, strain qcr8, stronger effect = lower value): 0.941 (inactive)
- normalized growth (locus YJL168C, strain set2, stronger effect = lower value): 0.979 (inactive)
- normalized growth (locus YJL187C, strain SWE1 (second series), stronger effect = lower value): 0.973 (inactive)
- normalized growth (locus YJL187C, strain SWE1, stronger effect = lower value): 0.966 (inactive)
- normalized growth (locus YJR043C, strain POL32, stronger effect = lower value): 0.955 (inactive)
- normalized growth (locus YJR066W, strain TOR1, stronger effect = lower value): 0.906 (inactive)

Reference: PubChem BioAssay AID1159580 (chemical genetic matrix, 2015)
